Source: PubChem
A selection: hits, their analogues and other compounds. The true share with any hit is near 6.9%.
IL1B secr inh: inflammasome signaling inhibition, IL-1 beta readout. THP-1 LPS/ATP IL-1B secretion, AlphaLISA, 16 h; stronger effect = lower value. activity change, % at 57.5 µM. hit rate 4.7% among 360,000; in the data active means activity change below about -50%; inconclusive means mostly about -30% to -49%; further: on the % scale 0 is the no-effect control and ±100 the full control effect
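Secreted IL-1B measured by AlphaLISA bead assay after 16 h compound exposure of THP-1 cells; compounds (final up to 57.5 uM) added 1 h before LPS (250 ng/mL) and ATP (1.25 mM) stimulation; lower signal means less secretion.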
SW480 rerep: inducers of DNA re-replication in SW480 colon cancer cells; hit rate 1.8% among 340,000; AID 624297; Potency, µM (doses to about 46.1 µM), for the others: at the highest dose re-replication activation, hits mostly activators; SW480 DNA re-replication, Hoechst DNA content imaging, 48 h; further: potency means the concentration at half of the fitted maximal effect; % of control where 0% means no effect; nearly all actives have a fitted effect of over 55% in size
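Image-based DNA-content assay: after two days of treatment, nuclei were labelled with the DNA dye Hoechst and imaged, and hits were compounds raising the count of nuclei showing high fluorescence intensity.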
Vif-A3F inh: inhibitors of Vif-A3F interaction. Potency, µM (doses to about 46.1 µM), for the others: top-dose activity, negative = active. AID 602313. hit rate 0.2% among 390,000. HeLa A3F-eYFP + Vif (tagged APOBEC3F with the HIV-1 protein that degrades it), YFP fluorescence increase; further: potency means the concentration at half of the fitted maximal effect; % of control where 0% means no effect; nearly all actives have a fitted effect of over 65% in size
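Fluorescence increase (Ex 488/Em 500-530) after overnight compound treatment at 37 deg C flags inhibition of Vif-driven A3F-eYFP loss in stable HeLa A3F-eYFP/Vif cells seeded overnight beforehand.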
Vif-APOBEC3G blk: inhibitors of Vif-APOBEC3G interaction; AID 602310; hit rate 0.076% among 410,000; HeLa A3G-eYFP + Vif (tagged APOBEC3G with the HIV-1 protein that degrades it), YFP fluorescence, overnight; Potency, µM (highest dose often 46.1 µM), without a hit: at the top dose activity, negative = active, most hits filed as inhibitors; further: potency means the concentration at half of the fitted maximal effect; on the % scale 0 is the no-effect control and ±100 the full control effect; nearly all actives have a fitted effect of over 60% in size
Target sequence (Q9HC16 whole entry, looked up): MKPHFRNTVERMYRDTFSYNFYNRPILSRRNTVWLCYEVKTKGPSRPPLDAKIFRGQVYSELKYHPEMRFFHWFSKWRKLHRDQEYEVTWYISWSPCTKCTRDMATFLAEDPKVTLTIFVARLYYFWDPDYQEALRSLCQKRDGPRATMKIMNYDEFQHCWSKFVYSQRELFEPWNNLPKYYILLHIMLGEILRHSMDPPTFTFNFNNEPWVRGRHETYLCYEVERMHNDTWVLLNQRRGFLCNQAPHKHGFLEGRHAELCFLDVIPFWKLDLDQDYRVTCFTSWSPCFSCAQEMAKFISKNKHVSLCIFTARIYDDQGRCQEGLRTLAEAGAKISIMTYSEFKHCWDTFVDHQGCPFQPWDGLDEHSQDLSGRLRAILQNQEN
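Read-out is eYFP fluorescence (Ex 488/Em 500-530) from Vif-expressing HeLa A3G-eYFP cells; more signal means A3G escaped Vif-mediated degradation. Cells plated overnight, compound pinned in, incubated overnight at 37 deg C.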
Giardia killer: Giardia lamblia killing | Giardia lamblia trophozoite viability | activity change, % at 7.66 µM, hits read low | hit rate 0.15% among 340,000 | AID 540267; in the data active means activity change below about -80%; inconclusive means between about -30% and that limit;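 further: parasites exposed to compound for two days anaerobically before the ATP read; on the % scale 0 is the no-effect control and ±100 the full control effect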
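Giardia lamblia trophozoites (100 cells/well) were incubated with compounds for 48 h at 37 deg C under anaerobic conditions. Viability was read as ATP content by one-step luminescence after 15-30 min at room temperature.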
MCF10A rereplic: inducers of DNA re-replication in MCF 10A breast cells; MCF 10A DNA re-replication, Hoechst nuclear intensity, 48 h; Potency, µM (top dose mostly 46.1 µM), for inactives: at the top dose activity, positive = re-replication, most hits filed as activators; hit rate 2.9% among 350,000; further: potency means the concentration at half of the fitted maximal effect; % of control where 0% means no effect; nearly all actives have a fitted effect of over 50% in size
Active calls of the source: *; i = inactive; ? = inconclusive; . = no result shown; [ ] = another dose, or the depositor's remark. Unless noted, the call rests on the fitted dose curve; in most records, active means well fitted curve in the direction sought with a large enough effect; inconclusive means small, poorly fitted or top-dose-only effect, or another doubt; inactive means no such curve, though single readings can be large; an effect the other way counts as inactive or inconclusive.

SMILES | IL1B secr inh | SW480 rerep | Vif-A3F inh | Vif-APOBEC3G blk | Giardia killer | MCF10A rereplic
COc1cccc(/C=C(/C(=O)OCC(N)=O)c2ccccc2)c1 | -16 | -3% | -15% | -1% | -19 | -1%
COc1ccc(-c2sc3ccc(OC)cc3c2C#CCCO)cc1 | 0 | 6% | -6% | -1% | 12 | ?
CC(C)(C)C1CCc2c(sc(N)c2C(N)=O)C1 (configuration not stated) | -64* | 17% | 1% | 2% | -20 | ?
NC(Cc1ccc(F)cc1)c1csc(NC(=O)NC(c2ccccc2)c2ccccc2)n1 (configuration not stated) | -53* | . | . | 0% | . | .
CCSc1nnc2c(n1)OC(c1ccc(C)cc1)N(C(C)=O)c1ccccc1-2 (configuration not stated) | . | . | 3% | -6% | . | .
Cc1c(C(=O)c2no[n+]([O-])c2C(=O)c2cnn(C)c2C)cnn1C | 12 | ? | 5% | ? | 20 | 11µM*
N=c1n(CCN2CCCC2)c2ccccc2n1CC(O)c1ccc(Cl)c(Cl)c1 (configuration not stated) | -22 | ? | -2% | ? | 3 | 23µM*
O=C(Nc1ccc(Nc2ccccc2)cc1)c1ccc(Cl)cc1 | -62* | 9% | 7% | -4% | 10 | 6%
CCc1ccc(OCC(=O)NC(NC(=S)Nc2ccccc2C)C(Cl)(Cl)Cl)cc1 (configuration not stated) | -15 | 8% | 5% | -22% | 8 | 18µM*
O=C(CCCN1C(=O)/C(=C/c2ccccc2OC(F)F)SC1=S)Nc1cccnc1 | -85* | ? | -7% | -8% | 4 | 23µM*
CN=c1scc(-c2ccccc2F)n1/N=C/c1ccc(O)c(O)c1O | -14 | ? | ? | -20% | -103* | 9%
CCOC(=O)C1CCCN(C2=NC(=O)/C(=C/c3ccc(N(C)C)cc3)S2)C1 (configuration not stated) | -83* | ? | ? | ? | 1 | -3%
COC(=O)C1C2CC3c4[nH]c5cc(OC)ccc5c4CCN3CC2CC(OC(=O)CC(C)=O)C1OC (configuration not stated) | 24 | ? | 25µM* | ? | -8 | ?
COc1ccc(N2CC(NC(=O)NC(C)(C)C)CC2=O)cc1 (configuration not stated) | 5 | -23% | -15% | 1% | -1 | 4%
Cc1ccc(CNC(=O)Cn2nnc(C(=O)Nc3cccc(C)c3C)c2N)cc1 | 14 | 0% | 1% | -3% | -3 | -4%
Cc1sc(-c2ccccn2)nc1OC(=O)c1ccc(F)cc1F | -76* | -3% | -12% | 3% | 12 | -4%
Cn1c(SCC(=O)NCC2CCCO2)ncc(C(=O)Nc2ccccc2)c1=O (configuration not stated) | -74* | 22% | -6% | -10% | -16 | ?
COc1ccc(C2C3=C(CC(C)(C)CC3=O)Oc3ncn(CC(C)C)c(=N)c32)cc1 (configuration not stated) | -60* | 0% | . | 0% | 25 | -3%
Cc1ccc(-c2ccccc2)n1-c1ccc(C(=O)O)cc1 | -8 | 6% | -1% | -2% | -6 | ?
COc1cc(/C=C/C(=O)N2C(=O)c3cccc(N)c3C2=O)cc(OC)c1OC | -20 | ? | -33% | -13% | 9 | 9.2µM*
Cc1ccnc(NC(=O)C2CCN(S(=O)(=O)c3cccc(C(F)(F)F)c3)CC2)c1 | i | 8% | 5% | -4% | 4 | 6%
Cc1ccc(-n2nnc3c(SCC(=O)NCc4ccco4)ncnc32)cc1 | -5 | 8% | -16% | -26% | -1 | 23µM*
CCOC(=O)C1CCN(C(c2ccccn2)c2c(C)[nH]c3ccccc23)CC1 (configuration not stated) | -110* | ? | -2% | -8% | -8 | 21µM*
COc1ccc(OC)c(-c2cc(C(=O)NC(C)c3ccccc3)no2)c1 (configuration not stated) | . | . | -2% | -1% | . | .
CC(NCc1cccs1)C(=O)NC1CCCCC1 (configuration not stated) | -62* | ? | 16% | -1% | 1 | -5%
SMILES | IL1B secr inh | SW480 rerep | Vif-A3F inh | Vif-APOBEC3G blk | Giardia killer | MCF10A rereplic
COc1ccc(C(=O)NCc2cccnc2)cc1C(=O)NCc1cccnc1 | 28 | -4% | 10% | 0% | 8 | 1%
CCc1ccc(NC(=O)Cn2c(=O)n(CCC(=O)NCCc3ccc(OC)c(OC)c3)c(=O)c3ccccc32)cc1 | . | . | -1% | 0% | . | .
CCc1ccc(OCC(=O)N(Cc2ccc(C(C)C)cc2)C2CCS(=O)(=O)C2)cc1 (configuration not stated) | . | . | -2% | -12% | . | .
CCOc1ccccc1N(C)C(=O)c1cc2c(=O)n(CC)c3ccccc3c2s1 | -68* | 18µM* | 9% | 4% | 14 | 3.7µM*
Cc1nc(SCc2ccc(Br)cc2)[nH]c(=O)c1C | 20 | -5% | 6% | -4% | -3 | 7.3µM*
CCCCOC(=O)c1ccc(NC(=O)Cc2coc3ccc(C(C)C)cc23)cc1 | . | . | -11% | -2% | . | .
COc1ccc(-n2cc(CNCC3CC(=O)N(C4CC4)C3)c(-c3ccccc3Cl)n2)cc1 (configuration not stated) | ? | -6% | 2% | 1% | 12 | 3%
Cc1ccc(CN(C(=O)c2ccc(Cl)c([N+](=O)[O-])c2)C2CCS(=O)(=O)C2)o1 (configuration not stated) | -95* | 2% | 1% | -1% | -19 | 8%
Fc1ccc(N2CCN(c3nc4ccccc4c4nc(-c5cccnc5)nn34)CC2)cc1 | . | . | -20% | 0% | . | .
CN1C(=O)/C(=C/c2cccc(Cl)c2)Sc2ccc(C(=O)NCc3cccnc3)cc21 | -20 | ? | -4% | -7% | -10 | ?
CCOc1ccc(S(=O)(=O)N2CCN(c3ccccc3F)CC2)c2cccnc12 | 0 | 16µM* | 1% | 1% | 0 | 16%
COc1cc(N/N=C(\C)c2ccc(N)cc2)nc(-c2ccccc2)n1 | ? | 3% | 2% | 10% | 15 | 18µM*
COc1ccc(Nc2ccnc3ccccc23)cc1 | ? | -3% | 4% | 6% | -4 | 18%
Cc1c(C)n(CCc2ccccc2)c2ncnc(NCCCN(C)C)c12 | -72* | ? | -2% | 2% | 11 | ?
CCOC(=O)c1ccccc1NC(=O)C(=O)Nc1ccc2nc3n(c(=O)c2c1)CCCCC3 | . | . | 1% | 0% | . | .
N/C(CCS(=O)(=O)c1ccc(Cl)cc1)=N\OC(=O)c1ccccc1C(F)(F)F | -84* | ? | -7% | -15% | 7 | ?
CCc1cccc(C)c1NC(=O)C(NS(=O)(=O)c1ccc2c(c1)CCC(=O)N2)c1ccccc1 (configuration not stated) | . | . | -3% | -3% | . | .
